This is an account of results in paper PMC4336329 (PLoS ONE, 2015).

SMILES strings stand for the structures. Hit rate of the full screen: of about 310,000 compounds, about 14,000 (4.5%) showed an effect of 50% or more. The effect is printed as a negative number. This is one part of a sample in which strong results are shown more often than they occur.
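Note: peak tail current of the secondary pulse compared with the same well before compound.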

In this assay the target is human ether-à-go-go-related gene (hERG) potassium channel (human, UniProt Q12809). The assay is described as follows: primary screen, population patch clamp on CHO cells stably expressing hERG; higher = less effect of the substance.
human ether-à-go-go-related gene (hERG) potassium channel, sequence (Q12809 whole entry, looked up): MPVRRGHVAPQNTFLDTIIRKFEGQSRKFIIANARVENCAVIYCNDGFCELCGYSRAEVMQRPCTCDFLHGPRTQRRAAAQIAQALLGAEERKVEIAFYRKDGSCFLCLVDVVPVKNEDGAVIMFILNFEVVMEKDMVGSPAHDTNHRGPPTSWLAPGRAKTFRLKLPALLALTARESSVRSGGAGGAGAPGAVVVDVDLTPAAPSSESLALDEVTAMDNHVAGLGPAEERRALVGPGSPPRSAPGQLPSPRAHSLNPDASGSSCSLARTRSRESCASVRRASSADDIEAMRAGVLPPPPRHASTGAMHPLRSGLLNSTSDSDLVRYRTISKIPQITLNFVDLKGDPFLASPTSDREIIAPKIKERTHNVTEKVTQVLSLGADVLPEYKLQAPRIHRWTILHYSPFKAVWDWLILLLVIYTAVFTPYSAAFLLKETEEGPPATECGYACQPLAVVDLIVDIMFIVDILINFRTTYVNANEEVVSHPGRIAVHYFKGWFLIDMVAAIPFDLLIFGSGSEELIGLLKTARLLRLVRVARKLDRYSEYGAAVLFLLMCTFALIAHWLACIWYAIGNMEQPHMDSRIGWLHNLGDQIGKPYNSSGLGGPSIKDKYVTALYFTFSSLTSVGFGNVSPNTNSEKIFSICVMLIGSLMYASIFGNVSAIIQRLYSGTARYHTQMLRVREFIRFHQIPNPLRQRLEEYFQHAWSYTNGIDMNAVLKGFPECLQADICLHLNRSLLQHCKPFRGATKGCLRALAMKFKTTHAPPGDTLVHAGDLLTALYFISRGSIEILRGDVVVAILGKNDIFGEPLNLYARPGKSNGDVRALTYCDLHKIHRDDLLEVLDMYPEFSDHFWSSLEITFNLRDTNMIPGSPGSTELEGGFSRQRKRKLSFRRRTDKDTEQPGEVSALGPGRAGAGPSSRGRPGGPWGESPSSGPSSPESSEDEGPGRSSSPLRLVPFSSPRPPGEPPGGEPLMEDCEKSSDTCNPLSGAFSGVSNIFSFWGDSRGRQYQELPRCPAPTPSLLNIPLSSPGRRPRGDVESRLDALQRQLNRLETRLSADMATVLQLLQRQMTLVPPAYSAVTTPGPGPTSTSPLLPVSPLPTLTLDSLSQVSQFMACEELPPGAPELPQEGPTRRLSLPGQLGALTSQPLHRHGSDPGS
`COc1ccc(OCC(=O)NCCCCCCNC(=O)COc2ccc(OC)cc2)cc1`: the “hERG current change (%, negative = inhibition) at 10uM” value came to 10.6%.
`CCn1cc(C(=O)N2CCN(c3cccc(Cl)c3)CC2)c2cc(OC)c(OC)cc2c1=O`: the “hERG current change (%, negative = inhibition) at 10uM” value is -64.8%.
The value for `Cc1cccc(N2CCN(C(=O)c3ccc(-n4cncn4)c([N+](=O)[O-])c3)CC2)c1C` was -58.9%; that for `Cc1ccccc1NC(=O)CN1CCC(n2nnc3ccccc32)CC1` was -38.8%.
The same measure for `CC(=O)NC12CC3CC(C)(C1)CC(NC(C)=O)(C3)C2`: -11.4%; for `COc1ccc(CCNC(=O)c2cc3c(=O)n4ccccc4nc3n(C3CCCCC3)c2=N)cc1`: -81.3%.
On to `CCOc1ccc(NC(=O)CN(C)C(=O)Cc2c(C)nc3ccccc3c2C)cc1OCC`, for which the “hERG current change (%, negative = inhibition) at 10uM” value is -47%.
The same measure for `CCc1cc2cc(C(=O)Nc3ccc(F)cc3)sc2s1`: 3.32%.
Regarding `Cc1ccc(-n2nc3c(=O)n(CCCC(=O)N4CCC(C)CC4)nc(C)c3c2C)cc1`, the “hERG current change (%, negative = inhibition) at 10uM” value is given as -30.1%.
The same measure for `O=C(CSc1nc(O)c(Cc2ccccc2)c(=O)[nH]1)Nc1ccccc1`: 8.28%.
As for `COc1ccc(C2=NS(=O)(=O)N(C)C(C(=O)Nc3ccc(C)cc3)=C2)cc1`, the “hERG current change (%, negative = inhibition) at 10uM” value is recorded as -2.89%.
The value for `COC(=O)Cn1cnc2c(C#N)c3n(c2c1=O)CCCCC3` was -8.01%; that for `Cc1cccc(N2CCN(C(=O)COc3cc(=O)n(C)c4ccccc34)CC2)c1C` was -61.2%.
Consider `Cc1ccc(NS(=O)(=O)c2cc(C(=O)NCc3ccccn3)ccc2Cl)cc1C`, for which the “hERG current change (%, negative = inhibition) at 10uM” value is -47%.
The value for `O=C(Cn1c(=O)cnc2ccccc21)NNC(=O)c1ccccc1Cl` was 4.84%; that for `O=C(CN(C(=O)c1ccccc1Cl)N1C(=O)CCCC1=O)c1ccc(Cl)cc1` was 7.29%.
The same measure for `COc1ccc(-c2nn(C)c3sc(C(=O)NCCN(C)C)cc23)cc1OC`: 15.4%; for `COC(=O)c1ccc(OC(=O)CCS(=O)(=O)c2ccc(C)cc2)cc1`: -16.4%; for `Cc1ccc(NS(=O)(=O)c2cccc(C(=O)O)c2)cc1S(=O)(=O)N1CCCCC1`: 3.3%.
The same measure for `Cn1cnnc1SCC(=O)Nc1ccccc1Sc1ccccc1`: -16.7%; for `CCN(Cc1ccccc1)Cc1c(C)[nH]c2c(C)c(C)ccc2c1=O`: -40.6%.
For `COCCCNC(=O)c1ccc(-n2nc(C(F)(F)F)cc2-c2cccs2)cc1`, the “hERG current change (%, negative = inhibition) at 10uM” value is -30.6%.
Take `O=C(COc1ccc(Cl)cc1)N1CCN(C/C=C/c2ccccc2)CC1`: the “hERG current change (%, negative = inhibition) at 10uM” value is reported as -70.7%.
Regarding `CCC(C(=O)OC(C)C(=O)Nc1ccc(Cl)cn1)c1ccccc1` (stereo not drawn), the “hERG current change (%, negative = inhibition) at 10uM” value is on record as 0.842%.
Take `O=C(CCO)c1ccc(O)cc1`: the “hERG current change (%, negative = inhibition) at 10uM” value is 10.6%.
For the compound `O=C(Nc1ccc(-c2noc(-c3cccs3)n2)cc1)c1cccnc1`, the “hERG current change (%, negative = inhibition) at 10uM” value is reported as -3.79%.
`CCn1cc(C(=O)O)c(=O)c2cc(F)c(N3CCN(S(=O)(=O)c4ccc(NC(=O)OC)cc4)CC3)cc21`: the “hERG current change (%, negative = inhibition) at 10uM” value is 21.8%.
Consider `Cc1ncc(CN2CCN(CCC(C)C)C(CCO)C2)s1` (stereo not drawn), for which the “hERG current change (%, negative = inhibition) at 10uM” value is listed as -20.1%.
On to `Cc1cc(C)nc(/N=C(\N)Nc2ccc(C)c([N+](=O)[O-])c2)n1`, for which the “hERG current change (%, negative = inhibition) at 10uM” value is reported as -5.32%.
As for `Cc1ccc(N2CCN(CC(O)COc3cccc4ccccc34)CC2)cc1` (stereo not drawn), the “hERG current change (%, negative = inhibition) at 10uM” value is given as -25.1%.
The value for `CC(=O)Nc1ccc(S(=O)(=O)N2CCC(N3CCCC3)CC2)cc1` was 13.2%.
`Cc1ccc(CN2CCN(Cc3ccccc3)C(CCO)C2)s1` (stereo not drawn): the “hERG current change (%, negative = inhibition) at 10uM” value is given as -62.8%.
Turning to `O=C(CCNC(=O)c1ccccc1Cl)NCCCSc1ccccc1`, the “hERG current change (%, negative = inhibition) at 10uM” value stood at -8.64%.
Regarding `COc1ccc2nc(N(Cc3ccccc3)C(=O)CCNC(C)=O)sc2c1`, the “hERG current change (%, negative = inhibition) at 10uM” value is -8.54%.
The same measure for `NC(N)=NCCCC(NC(=O)c1ccccc1)C(=O)Nc1ccc2ccccc2c1` (stereo not drawn): 12.5%; for `Nc1cc(C(=O)Nc2ccc(Cl)cc2)ccc1N1CC2CC(C1)c1cccc(=O)n1C2` (stereo not drawn): -62.1%; for `Cc1ccc(NC(=O)C(C)OC(=O)/C=C/c2ccccc2)cc1` (stereo not drawn): 23%.
On to `Cc1ccnc(SCc2cc(=O)c(OC(=O)c3ccco3)co2)n1`, for which the “hERG current change (%, negative = inhibition) at 10uM” value turned out to be 4.97%.
The value for `COC(=O)C(C(=O)OC)C(C[N+](=O)[O-])c1ccc(OC)cc1` (stereo not drawn) was -6.91%.
On to `CCN(CC(=O)NCc1ccc(Cl)cc1)C(=O)CCOc1ccccc1C`, for which the “hERG current change (%, negative = inhibition) at 10uM” value is -71%.
The value for `Cc1nn(C2CCS(=O)(=O)C2)c(Cl)c1/C=C/C(=O)OCC(=O)N(C)C` (stereo not drawn) was 11.3%.
Consider `COc1ccc(NC(=O)CSc2ccc3nnc(-c4cccnc4)n3n2)cc1`, for which the “hERG current change (%, negative = inhibition) at 10uM” value is reported as -50.4%.
Take `CC1CN(c2ccc([N+](=O)[O-])cn2)CC(C)O1` (stereo not drawn): the “hERG current change (%, negative = inhibition) at 10uM” value is given as -19.7%.
The value for `O=C(NCc1ccccn1)C1CC(c2ccccc2Cl)=NO1` (stereo not drawn) was 14.1%; that for `COc1ccccc1N(CC(=O)NCC1CCCO1)C(=O)CNS(=O)(=O)c1ccccc1` (stereo not drawn) was -0.369%; that for `CCCCn1c(=O)[nH]c(=O)c2c1nc(-c1ccc(C(F)(F)F)cc1)n2C` was 3.8%.
As to `CN=C1S/C(=C/c2cn(CC(=O)OC)c3ccccc23)C(=O)N1C`, the “hERG current change (%, negative = inhibition) at 10uM” value is 11.1%.
As to `CCN1CCN(C(=O)c2ccc3c(Cl)c4c(nc3c2)CCCC4)CC1`, the “hERG current change (%, negative = inhibition) at 10uM” value was 6.65%.
The same measure for `COc1ccc(-c2nc(CS(=O)CC(=O)NC3CCCC3)c(C)o2)cc1` (stereo not drawn): -16.4%; for `COC(=O)c1cc2sc(Cl)cc2n1CC(=O)N1CCCc2ccccc21`: -1.75%; for `N#Cc1ccc(Cl)cc1NC(=O)COC(=O)[C@H](CCC(N)=O)NC(=O)c1ccc(F)cc1`: 1.75%.
`O=S(=O)(c1ccc(Cl)nc1)N1CCCCC1`: the “hERG current change (%, negative = inhibition) at 10uM” value was -1.17%.
The value for `CN(C)C(CNC(=O)c1ccc(Cl)c(S(=O)(=O)N2CCCCCC2)c1)c1ccccc1` (stereo not drawn) was -67.5%; that for `COc1ccc(NC(=S)N2CCN(C(=O)c3ccco3)CC2)cc1` was -6.29%; that for `O=C(NCC1CCCO1)c1ccc(Cl)c(S(=O)(=O)N2CCOCC2)c1` (stereo not drawn) was 12.7%.
For the compound `CCCCc1cc(=O)oc2c(C)c(OCC(=O)N3C[C@H]4C[C@@H](C3)c3cccc(=O)n3C4)ccc12`, the “hERG current change (%, negative = inhibition) at 10uM” value was -60%.
As to `CC1(C)CC(N2CCC(=O)NC2=S)CC(C)(C)N1`, the “hERG current change (%, negative = inhibition) at 10uM” value is reported as 3.04%.
For the compound `CC(C)(C)c1ccc(C(=O)N2CCC(NC(=O)c3ccccc3)CC2)cc1`, the “hERG current change (%, negative = inhibition) at 10uM” value was -1.48%.
Consider `COc1ccc(CNCC(O)(c2ccc(Cl)cc2)c2ccc(Cl)cc2)cc1`, for which the “hERG current change (%, negative = inhibition) at 10uM” value was -12%.
With `COc1ccc(C[C@H]2CN3C(=NC[C@@H]3C(C)C)N2CCNC(=O)c2ccc(C)c(Br)c2)cc1`, the “hERG current change (%, negative = inhibition) at 10uM” value is listed as -79%.
The value for `COc1cc(C(=O)N/N=C(\C)Cc2ccccc2)cc(OC)c1OC` was 9.1%; that for `O=C(O)CCN1CCc2ccccc21` was 9.02%; that for `Cc1ccc(NC(=O)CSc2nc(=O)n(CCN3CCOCC3)c3c2CCCC3)cc1` was -27.5%.
The same measure for `COc1ccccc1CNC(=O)Cn1nnc(-c2ccncc2)n1`: 1.05%; for `O=c1c2ccccc2nc(-c2ccco2)n1CCCn1ccnc1`: -53.9%.
The value for `Cc1c(C(=O)NNC(=O)c2ccncc2)oc2ccc(Br)cc12` was -68.5%; that for `Cc1ccc(-n2ncc3c2CC(C)(C)CC3NC(=O)CCc2c(C)noc2C)cc1` (stereo not drawn) was -32.3%; that for `CCOC(=O)N1CCN(C(=O)/C(=C/c2cccs2)NC(=O)c2ccc(OC)c(OC)c2)CC1` was -71.2%.
As to `Cc1cc(NC(=O)CSc2nnc(-c3ccncc3)n2C)n(-c2ccccc2)n1`, the “hERG current change (%, negative = inhibition) at 10uM” value was -21.9%.
The same measure for `COc1ccc(C(=O)N/C(=C\c2ccco2)C(=O)NCCCn2ccnc2)cc1`: -19.7%.
On to `CCOc1ccccc1N(CC(=O)NC1CCCCC1)S(=O)(=O)c1ccc(C)cc1`, for which the “hERG current change (%, negative = inhibition) at 10uM” value is -7.2%.
On to `Cc1nc2nc(-c3ccccc3)[nH]n2c(=O)c1C`, for which the “hERG current change (%, negative = inhibition) at 10uM” value is recorded as -3.77%.
The value for `COc1ccc(CC(=O)Nc2sc3c(c2C(N)=O)CCCC3)cc1` was -1.39%.
On to `CNC(=O)c1ccc(NC(=O)c2cc(S(=O)(=O)N3CCOCC3)ccc2N2CCCC2)cc1`, for which the “hERG current change (%, negative = inhibition) at 10uM” value is 7.71%.
The value for `CCOc1ccc(C(=O)NC2CCCCCCC2)cc1` was 4.13%.
The same measure for `CCCN(CCC)CCCNC(=O)C1CCC(CNS(=O)(=O)c2cccc3nsnc23)CC1` (stereo not drawn): -10.1%; for `COc1cc(C(=O)NCC2CCCO2)cc(OC)c1OC` (stereo not drawn): 16.8%.
The same measure for `C=C(C)Cn1c(SCCCO)nc2c1c(=O)[nH]c(=O)n2C`: -4.83%; for `C=CCn1c(Oc2ccc(C=O)cc2OCC)nc2c1c(=O)n(C)c(=O)n2C`: 24.4%; for `O=C(NNC(=S)NCc1ccco1)c1ccc(Cl)s1`: 14.5%.
For `CC1CC(C)CN(CC(O)COc2ccc3c(c2)CCC3)C1.Cl` (stereo not drawn), the “hERG current change (%, negative = inhibition) at 10uM” value was -53.2%.
Turning to `COCCCNC(=O)c1ccc(N(C)S(=O)(=O)c2ccc(OC)cc2)cc1`, the “hERG current change (%, negative = inhibition) at 10uM” value was -20.6%.
The same measure for `O=C(CNC(=O)c1cccs1)NCC(=O)OCc1ccccc1Cl`: 2.85%; for `CN(C)CCCNCCCNC(=O)/C(=N\O)c1ccccc1`: 6.64%.
Take `Nc1ccc(-c2nc3ccc(N)cc3[nH]2)cc1`: the “hERG current change (%, negative = inhibition) at 10uM” value is on record as 7.85%.
The value for `O=C(CN1C(=O)c2ccccc2C1=O)Nc1cccc(S(=O)(=O)Nc2ccccc2Cl)c1` was 19.9%; that for `O=C(NCCc1ccc(Cl)cc1)c1ccc(CNc2c(N3CCOCC3)c(=O)c2=O)cc1` was 25.7%.
For the compound `Cl.OC(COc1ccc(Cl)c2ccccc12)CN1CCN(c2ccccn2)CC1` (stereo not drawn), the “hERG current change (%, negative = inhibition) at 10uM” value is given as -21.9%.
The same measure for `C/C(=N\NC(=O)COc1ccc(C(C)(C)C)cc1)c1ccc(-n2ccnc2)cc1`: -58.9%; for `CCOC(=O)/C=C1\SCC(=O)N1CC(=O)NC(C)c1ccccc1` (stereo not drawn): -15.2%.
